Data taken from the supplement of paper PMC11018630.
Counter-ions that a name gives are not always drawn. ± gives the standard deviation of the averaged measurements. The full ranking holds about 1,100 compounds; the median of “day of extracellular matrix detachment from plate” is about 16, and the lowest 2% start at about 10. What follows is part of a selection rich in the lowest values, with near analogues and random picks from the rest.

tested on: RDEB dermal fibroblasts EB71; experiment: day of extracellular matrix detachment from plate (days); higher = delayed detachment (less fibrotic matrix); settings: compound concentration: 10 uM

SMILES	day of extracellular matrix detachment from plate
C#C[C@]1(O)CC[C@H]2[C@@H]3CCC4=CC(=O)CC[C@@H]4[C@H]3C(=C)C[C@@]21CC [Etonogestrel]	20
CC(C)Oc1ccc(-c2nc(-c3cccc4c3CC[C@@H]4NCCO)no2)cc1C#N [Ozanimod (RPC1063)]	16.3 ± 1.1
Cc1cccc(Nc2ccncc2S(=O)(=O)NC(=O)NC(C)C)c1 [Torsemide]	15.7 ± 6.3
CN1CCN2c3ncccc3Cc3ccccc3C2C1 (stereo not given) [Mirtazapine]	12
NC1=NCC2c3ccccc3Cc3ccccc3N12 (stereo not given) [Epinastine HCl]	13
CN1CCN2c3ccccc3Cc3ccccc3C2C1 (stereo not given) [Mianserin HCl]	9.67 ± 1.1
C=C[C@]1(C)C[C@@H](OC(=O)CSC(C)(C)CNC(=O)[C@H](N)C(C)C)[C@]2(C)[C@H](C)CC[C@]3(CCC(=O)[C@H]32)[C@@H](C)[C@@H]1O [Valnemulin HCl]	19
C[C@]12CC[C@@H]3c4ccc(O)cc4CC[C@H]3[C@@H]1CC[C@@H]2OC(=O)CCC1CCCC1 [Estradiol Cypionate]	13
C[C@@H]1COC(Nc2ccc3ncnc(Nc4ccc(OCc5nccs5)c(Cl)c4)c3c2)=N1 [Varlitinib]	31
C[C@H](CCC(=O)O)[C@H]1CC[C@H]2[C@@H]3[C@H](O)C[C@@H]4C[C@H](O)CC[C@]4(C)[C@H]3CC[C@]12C [Chenodeoxycholic Acid]	15.7 ± 6.3
C[C@H](CCC(=O)O)[C@H]1CC[C@H]2[C@@H]3CC[C@@H]4C[C@H](O)CC[C@]4(C)[C@H]3CC[C@]12C [Lithocholic acid]	15.3 ± 2.3
C[C@H](CCC(=O)O)[C@H]1CC[C@H]2[C@@H]3[C@@H](O)C[C@@H]4C[C@H](O)CC[C@]4(C)[C@H]3CC[C@]12C [Ursodiol]	10.3 ± 1.1
CO[C@H]1/C=C/O[C@@]2(C)Oc3c(C)c(O)c4c(O)c(c(/C=N/N5CCN(C6CCCC6)CC5)c(O)c4c3C2=O)NC(=O)/C(C)=C\C=C\[C@H](C)[C@H](O)[C@@H](C)[C@@H](O)[C@@H](C)[C@H](OC(C)=O)[C@@H]1C [Rifapentine]	12
C[C@@H]1CC(=O)NN=C1c1ccc(NN=C(C#N)C#N)cc1 [Levosimendan]	19.3 ± 6.3
CC[C@@H](CO)NCCN[C@@H](CC)CO [Ethambutol HCl]	15.3 ± 2.3
Cc1c(C)c2c(c(C)c1O)CC[C@@](C)(CCC[C@H](C)CCC[C@H](C)CCCC(C)C)O2 [Vitamin E]	17.3 ± 2.5
CCOc1ccccc1OC(c1ccccc1)C1CNCCO1 (stereo not given) [Reboxetine mesylate]	18
N[C@@H](CC(=O)N1CCn2c(nnc2C(F)(F)F)C1)Cc1cc(F)c(F)cc1F [Sitagliptin phosphate monohydrate]	18
C#C[C@]1(O)CC[C@H]2[C@@H]3CCc4cc(OC)ccc4[C@H]3CC[C@@]21C [Mestranol]	10 ± 1.7
C#C[C@]1(O)CC[C@H]2[C@@H]3CCC4=CC(=O)CC[C@@H]4[C@H]3CC[C@@]21C [Norethindrone]	19
C#C[C@]1(O)CC[C@H]2[C@@H]3CCc4cc(O)ccc4[C@H]3CC[C@@]21C [Ethinyl Estradiol]	14
CCC(C)(C)c1ccc(CC(C)CN2C[C@@H](C)O[C@@H](C)C2)cc1 (stereo not given in full) [Amorolfine HCl]	12
Cc1cc(/C=C/C#N)cc(C)c1Nc1ccnc(Nc2ccc(C#N)cc2)n1 [Rilpivirine]	27
O[C@H]1[C@H](O)[C@@H](O)[C@H](O)[C@@H](O)[C@H]1O [i-Inositol]	13
CS(=O)(=O)c1ccc(C(=O)Nc2ccc(Cl)c(-c3ccccn3)c2)c(Cl)c1 [Vismodegib (GDC-0449)]	14.3 ± 1.1

SMILES	day of extracellular matrix detachment from plate
COc1cccc(-c2ccc(NC(=O)C3=C(C(=O)O)CCC3)c(F)c2)c1 [Vidofludimus]	16.3 ± 1.1
CCOc1cc([C@@H](CS(C)(=O)=O)N2C(=O)c3cccc(NC(C)=O)c3C2=O)ccc1OC	12.7 ± 2.9
O=C1CC[C@@H](C(=O)N2CSC[C@H]2C(=O)O)N1 [Pidotimod]	15.3 ± 2.3
NC[C@H](O)c1ccc(O)c(O)c1 [Noradrenaline bitartrate monohydrate]	16.7 ± 2.3
CC(C)(C)NCC(O)c1ccc(O)c(CO)c1 (stereo not given) [Salbutamol Sulfate]	19
CC(C)NCC(O)c1ccc(O)c(O)c1 (stereo not given) [Isoprenaline HCl]	11 ± 1.7
CNC[C@H](O)c1cccc(O)c1 [Phenylephrine HCl]	12
CNC[C@H](O)c1ccc(O)c(O)c1 [Epinephrine HCl]	16.3 ± 4
CNC[C@H](O)c1ccc(O)c(O)c1 [Epinephrine Bitartrate]	9
CNC[C@@H](O)c1ccc(O)c(O)c1 [L-Adrenaline]	10 ± 1.7
O=C(/C=C/C=C/c1ccc2c(c1)OCO2)N1CCCCC1 [Piperine]	11 ± 1.7
Cc1ccsc1C(=CCCN1CCC[C@@H](C(=O)O)C1)c1sccc1C [Tiagabine]	17
Cc1ccsc1C(=CCCN1CCC[C@@H](C(=O)O)C1)c1sccc1C [Tiagabine hydrochloride]	17.2 ± 2
Cc1c(-c2ccnn2C)cc(C(=O)NCc2ccc(S(C)(=O)=O)cn2)c(=O)n1-c1cccc(C(F)(F)F)c1 [Alvelestat (AZD9668)]	13.7 ± 1.1
CCCNS(=O)(=O)Nc1ncnc(OCCOc2ncc(Br)cn2)c1-c1ccc(Br)cc1 [Macitentan]	9.67 ± 1.1
O=C(O)c1cc(=O)c2ccccc2o1 [Chromocarb]	13
OCC(O)CN1CCN(c2ccccc2)CC1 (stereo not given) [Dropropizine]	15
C=C1CC[C@H](O)C/C1=C/C=C1\CCC[C@]2(C)[C@@H]([C@H](C)/C=C/[C@H](C)C(C)C)CC[C@@H]12 [Vitamin D2]	18
CC(=O)/N=c1/sc(S(N)(=O)=O)nn1C [Methazolamide]	18
O=C1C(O)=C([C@H]2CC[C@H](c3ccc(Cl)cc3)CC2)C(=O)c2ccccc21 [Atovaquone]	18
CC[C@H](Nc1ncnc2[nH]cnc12)c1nc2cccc(F)c2c(=O)n1-c1ccccc1 [CAL-101 (Idelalisib, GS-1101)]	22.3 ± 1.1
O=C([O-])C(O)[C@H](O)[C@@H](O)[C@H](O)[C@H](O)CO.O=C([O-])C(O)[C@H](O)[C@@H](O)[C@H](O)[C@H](O)CO.[Ca+2] (stereo not given in full) [Calcium Gluceptate]	18
S=c1[nH]cnc2nc[nH]c12 [Mercaptopurine (6-MP)]	15 ± 1.7
O=c1[nH]c(=O)n([C@H]2C[C@H](O)[C@@H](CO)O2)cc1I [Idoxuridine]	23
COc1cc(OC)c(C(=O)CCCN2CCCC2)c(OC)c1 [Buflomedil HCl]	20 ± 1.7
